# Results published in PubChem BioAssay AID588676 (Johns Hopkins Ion Channel Center, 2011).
# Hit rate of the full screen: of about 310,000 compounds, about 3,900 (1.3%) were called active. This is one part of a sample in which actives are shown more often than they occur.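 The calls were made as follows: active = calcium-response B-score plate-corrected more than 3 library SD below zero, starting fluorescence within 5 deviations, no agonist response on first addition; inactive = the rest.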
# Molecular target: Mas-related G-protein coupled receptor member X1 (Homo sapiens) (UniProt Q96LB2)
# Assay: blockade of BAM8-22-evoked MrgX1 calcium response – HEK293 cells, Fluo-4 calcium flux, primary screen (AID 588676);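 as to B-score: peak minus trough fluorescence over baseline after final BAM8-22 challenge near maximal dose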
# Details: Fluo-4, BAM8-22 antagonism, at 10 µM; stronger effect = lower value
# Chain of Mas-related G-protein coupled receptor member X1 (Homo sapiens) (Q96LB2 whole entry, looked up): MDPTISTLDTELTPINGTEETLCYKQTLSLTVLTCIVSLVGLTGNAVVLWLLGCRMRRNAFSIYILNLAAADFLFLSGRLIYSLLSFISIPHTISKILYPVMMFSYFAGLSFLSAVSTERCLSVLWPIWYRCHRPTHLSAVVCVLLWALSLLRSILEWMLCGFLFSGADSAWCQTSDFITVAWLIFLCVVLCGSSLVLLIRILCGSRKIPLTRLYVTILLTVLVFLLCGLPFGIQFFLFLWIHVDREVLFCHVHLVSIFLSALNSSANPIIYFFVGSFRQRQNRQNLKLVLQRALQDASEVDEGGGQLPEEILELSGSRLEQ
row,Structure (SMILES),B-score
1,CCOC(=O)C(O)(c1ccc(N=Cc2ccccc2O)c(C)c1)C(F)(F)F (stereo not given),inactive
2,CN1CCN(C(=S)SCC(=O)Nc2ccc(Cl)cc2C(=O)c2ccccc2)CC1,inactive
3,CC(C)c1ccc(OCC(=O)N2CCN(C)CC2)c(Br)c1,inactive
4,CCOC(=O)C1SC2(C(F)(F)C(F)F)CC1(O)c1c(c(OC)c3occc3c1OC)O2 (stereo not given),inactive
5,COc1ccccc1N1CCN(C(CNC(=O)Oc2ccccc2)c2cccnc2)CC1 (stereo not given),inactive
6,COc1ccccc1C1=NCc2nnc(CSC)n2-c2ccc(Cl)cc21,inactive
7,CCOC(=O)C1=C(C)OC(N)=C(C(=O)OC)C12C(=O)Nc1ccc(Br)cc12 (stereo not given),inactive
8,CCCCCCCCCCCCn1ccc(=N)cc1,-5.32 (active)
9,CNCC(O)c1cc(F)c(OCc2ccccc2)c(OCc2ccccc2)c1F (stereo not given),inactive
10,COc1ccc(S(=O)(=O)NCc2ccc(C(=O)N3CCC4(CC3)OCCO4)cc2)cc1,-6.08 (active)
11,CCCCCn1c(=O)c(C(=O)NCc2ccccn2)c(O)c2ccccc21,inactive
12,Cc1cccc(NC(=O)N2CC3CC(C2)c2cccc(=O)n2C3)c1 (stereo not given),inactive
13,COc1ccc(-c2nc(CS(=O)CC(=O)N3CCC4(CC3)OCCO4)c(C)o2)cc1 (stereo not given),inactive
14,Cc1ccc(-n2c(O)c(C=NCC3CCCO3)c(=O)[nH]c2=O)c(C)c1 (stereo not given),inactive
15,O=C(CCN1CCCCC1)NCC(=O)Nc1ccc(Br)cc1C(=O)c1ccccc1,-5.59 (active)
16,COC(=O)C1=C(c2cc3ccccc3o2)C[C@@H]2CC[C@H]1N2C(=O)NC1CCCCC1,inactive
17,CCCCCn1c(=O)c(C(=O)NCc2ccccc2)c(O)c2ccccc21,-6.52 (active)
18,O=C(CN1CCCCC1)Nc1ccc(Br)cc1C(=O)c1ccccc1Cl,inactive
19,COc1ccc(NC(=O)N2CCC3(CC2)OCCO3)c(OC)c1,inactive
20,CCCCn1c(=O)c(C(=O)Nc2ccccc2Cl)c(O)c2ccccc21,inactive
